# Laboratory results reported in ChEMBL document CHEMBL1961873, “Compounds: GSK PKIS; Assays: Nanosyn kinase panel” (2012).
# Experiments:
# [1] = biological target: T1, Inhibitor of nuclear factor kappa-B kinase subunit epsilon (Homo sapiens) (UniProt Q14164); conditions: at 1 µM;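 also: reported values are averaged percent inhibition figures against human IKKε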
# T1 sequence (whole entry): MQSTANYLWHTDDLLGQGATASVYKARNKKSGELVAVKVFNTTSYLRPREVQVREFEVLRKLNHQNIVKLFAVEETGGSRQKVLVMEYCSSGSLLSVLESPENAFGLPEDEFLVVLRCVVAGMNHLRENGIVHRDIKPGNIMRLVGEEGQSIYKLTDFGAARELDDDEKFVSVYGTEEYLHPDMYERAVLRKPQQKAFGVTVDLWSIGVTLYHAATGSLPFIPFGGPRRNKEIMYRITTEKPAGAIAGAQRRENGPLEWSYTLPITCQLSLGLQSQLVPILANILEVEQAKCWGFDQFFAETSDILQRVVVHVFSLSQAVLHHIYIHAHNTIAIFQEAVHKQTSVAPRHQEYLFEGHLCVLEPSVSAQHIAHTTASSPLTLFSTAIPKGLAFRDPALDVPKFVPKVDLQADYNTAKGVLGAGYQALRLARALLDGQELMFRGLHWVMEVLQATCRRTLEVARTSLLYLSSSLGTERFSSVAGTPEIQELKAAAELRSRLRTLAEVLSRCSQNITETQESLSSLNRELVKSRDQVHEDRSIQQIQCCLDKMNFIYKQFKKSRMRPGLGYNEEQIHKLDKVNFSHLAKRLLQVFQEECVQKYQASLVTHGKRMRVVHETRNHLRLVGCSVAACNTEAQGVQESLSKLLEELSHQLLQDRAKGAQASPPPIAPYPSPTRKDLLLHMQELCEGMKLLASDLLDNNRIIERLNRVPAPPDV
# [2] = biological target: T2, Serine/threonine-protein kinase Nek1 (Homo sapiens) (UniProt Q96PY6); conditions: at 0.1 µM
# T2 sequence (whole entry): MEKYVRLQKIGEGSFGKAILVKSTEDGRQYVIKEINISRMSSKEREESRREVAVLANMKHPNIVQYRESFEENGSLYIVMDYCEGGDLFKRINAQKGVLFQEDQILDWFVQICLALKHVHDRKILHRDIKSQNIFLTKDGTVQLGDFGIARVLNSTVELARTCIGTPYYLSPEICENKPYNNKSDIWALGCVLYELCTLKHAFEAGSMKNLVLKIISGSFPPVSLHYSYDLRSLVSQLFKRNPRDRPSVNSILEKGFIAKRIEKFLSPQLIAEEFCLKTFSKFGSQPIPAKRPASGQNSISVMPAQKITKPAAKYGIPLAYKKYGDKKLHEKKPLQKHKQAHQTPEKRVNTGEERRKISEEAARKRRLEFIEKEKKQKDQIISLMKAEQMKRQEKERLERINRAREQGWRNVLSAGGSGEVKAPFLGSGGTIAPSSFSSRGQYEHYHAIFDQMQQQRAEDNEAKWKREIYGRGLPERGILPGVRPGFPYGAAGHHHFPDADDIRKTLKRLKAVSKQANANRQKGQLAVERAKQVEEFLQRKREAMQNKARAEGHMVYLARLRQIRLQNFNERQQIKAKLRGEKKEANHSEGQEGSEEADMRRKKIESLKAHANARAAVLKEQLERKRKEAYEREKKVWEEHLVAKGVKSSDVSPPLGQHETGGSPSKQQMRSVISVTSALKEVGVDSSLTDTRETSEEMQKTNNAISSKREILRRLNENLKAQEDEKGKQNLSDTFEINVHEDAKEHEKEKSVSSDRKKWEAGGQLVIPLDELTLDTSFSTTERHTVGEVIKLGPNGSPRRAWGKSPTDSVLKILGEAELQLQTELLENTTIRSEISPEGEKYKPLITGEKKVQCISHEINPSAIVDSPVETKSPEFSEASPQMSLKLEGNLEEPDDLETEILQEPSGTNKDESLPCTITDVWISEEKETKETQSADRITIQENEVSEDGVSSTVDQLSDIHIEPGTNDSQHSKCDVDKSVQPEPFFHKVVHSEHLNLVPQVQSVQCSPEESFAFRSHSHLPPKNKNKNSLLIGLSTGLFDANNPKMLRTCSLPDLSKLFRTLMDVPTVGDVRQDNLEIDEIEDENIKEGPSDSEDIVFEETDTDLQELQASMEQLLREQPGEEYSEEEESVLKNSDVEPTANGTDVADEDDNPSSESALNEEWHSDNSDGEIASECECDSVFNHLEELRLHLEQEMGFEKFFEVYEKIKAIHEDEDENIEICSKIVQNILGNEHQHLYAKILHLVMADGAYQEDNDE
# [3] = biological target: T2, Serine/threonine-protein kinase Nek1 (Homo sapiens); conditions: at 1 µM
# [4] = biological target: T3, Serine/threonine-protein kinase Nek2 (Homo sapiens) (UniProt P51955); conditions: at 0.1 µM
# T3 sequence (whole entry): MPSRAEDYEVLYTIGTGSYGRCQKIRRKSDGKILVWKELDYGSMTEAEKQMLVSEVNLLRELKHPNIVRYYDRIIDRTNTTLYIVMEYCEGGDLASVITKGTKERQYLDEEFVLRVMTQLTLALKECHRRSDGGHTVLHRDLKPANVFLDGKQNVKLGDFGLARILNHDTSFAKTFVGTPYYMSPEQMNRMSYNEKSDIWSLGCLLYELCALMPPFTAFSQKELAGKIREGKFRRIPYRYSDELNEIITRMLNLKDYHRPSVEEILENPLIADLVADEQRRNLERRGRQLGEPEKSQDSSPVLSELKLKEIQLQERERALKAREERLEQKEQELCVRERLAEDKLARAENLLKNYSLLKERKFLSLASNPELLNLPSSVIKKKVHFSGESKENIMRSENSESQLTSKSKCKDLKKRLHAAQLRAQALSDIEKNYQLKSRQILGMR
# [5] = biological target: T3, Serine/threonine-protein kinase Nek2 (Homo sapiens); conditions: at 1 µM
# [6] = biological target: Serine/threonine-protein kinase Nek6 (Homo sapiens) (UniProt Q9HC98); conditions: at 0.1 µM
# Sequence of Serine/threonine-protein kinase Nek6 (Homo sapiens) (Q9HC98 whole entry): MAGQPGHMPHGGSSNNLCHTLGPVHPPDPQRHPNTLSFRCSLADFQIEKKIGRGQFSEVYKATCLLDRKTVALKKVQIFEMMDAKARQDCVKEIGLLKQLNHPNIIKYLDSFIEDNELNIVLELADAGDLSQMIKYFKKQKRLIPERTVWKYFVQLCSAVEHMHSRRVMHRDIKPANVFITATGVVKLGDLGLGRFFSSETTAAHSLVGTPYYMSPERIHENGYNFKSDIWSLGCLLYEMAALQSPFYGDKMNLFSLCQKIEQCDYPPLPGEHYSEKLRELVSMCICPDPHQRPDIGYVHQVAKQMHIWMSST
# [7] = biological target: Serine/threonine-protein kinase Nek6 (Homo sapiens) (UniProt Q9HC98); conditions: at 1 µM
# [8] = biological target: Serine/threonine-protein kinase Nek7 (Homo sapiens) (UniProt Q8TDX7); conditions: at 0.1 µM
# Sequence of Serine/threonine-protein kinase Nek7 (Homo sapiens) (Q8TDX7 whole entry, looked up): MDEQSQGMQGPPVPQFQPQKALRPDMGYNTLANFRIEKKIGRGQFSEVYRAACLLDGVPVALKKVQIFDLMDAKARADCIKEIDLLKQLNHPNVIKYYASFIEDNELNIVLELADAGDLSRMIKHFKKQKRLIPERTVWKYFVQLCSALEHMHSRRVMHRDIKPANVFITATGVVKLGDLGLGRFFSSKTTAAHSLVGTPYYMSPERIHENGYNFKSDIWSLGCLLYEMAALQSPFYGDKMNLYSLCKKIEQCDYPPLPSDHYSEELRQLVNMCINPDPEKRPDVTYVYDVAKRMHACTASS
# [9] = biological target: Serine/threonine-protein kinase Nek7 (Homo sapiens) (UniProt Q8TDX7); conditions: at 1 µM
# [10] = biological target: T4, Serine/threonine-protein kinase Nek9 (Homo sapiens) (UniProt Q8TD19); conditions: at 0.1 µM;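 also: reported value is the mean percent inhibition of NEK9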
# T4 sequence (whole entry): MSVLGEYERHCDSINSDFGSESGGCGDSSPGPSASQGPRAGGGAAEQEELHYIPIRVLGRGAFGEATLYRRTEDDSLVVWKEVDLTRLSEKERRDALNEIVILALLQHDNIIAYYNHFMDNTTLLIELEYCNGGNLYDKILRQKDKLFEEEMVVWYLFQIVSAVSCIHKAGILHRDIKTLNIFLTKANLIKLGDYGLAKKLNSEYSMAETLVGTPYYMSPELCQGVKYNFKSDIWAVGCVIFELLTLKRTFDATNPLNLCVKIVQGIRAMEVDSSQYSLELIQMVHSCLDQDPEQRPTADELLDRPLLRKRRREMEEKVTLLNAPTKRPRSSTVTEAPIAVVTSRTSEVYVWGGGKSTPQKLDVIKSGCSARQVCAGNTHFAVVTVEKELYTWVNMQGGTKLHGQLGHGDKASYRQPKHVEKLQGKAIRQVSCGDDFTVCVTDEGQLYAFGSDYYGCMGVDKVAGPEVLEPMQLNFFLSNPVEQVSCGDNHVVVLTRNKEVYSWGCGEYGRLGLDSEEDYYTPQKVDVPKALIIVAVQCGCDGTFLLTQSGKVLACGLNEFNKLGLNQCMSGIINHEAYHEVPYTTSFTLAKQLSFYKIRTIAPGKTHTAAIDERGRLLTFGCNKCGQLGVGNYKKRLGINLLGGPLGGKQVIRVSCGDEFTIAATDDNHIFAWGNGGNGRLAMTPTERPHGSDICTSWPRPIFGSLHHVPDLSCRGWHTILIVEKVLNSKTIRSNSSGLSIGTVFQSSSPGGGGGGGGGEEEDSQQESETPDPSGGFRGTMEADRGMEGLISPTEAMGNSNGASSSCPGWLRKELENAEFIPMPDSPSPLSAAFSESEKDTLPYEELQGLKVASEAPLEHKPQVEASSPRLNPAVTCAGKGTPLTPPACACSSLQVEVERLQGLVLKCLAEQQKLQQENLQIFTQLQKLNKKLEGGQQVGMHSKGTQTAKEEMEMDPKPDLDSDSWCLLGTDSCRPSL
compound,measurement,setting,value
Fc1ccc(-c2ncn(C3CCNCC3)c2-c2ccnc(Oc3ccc(F)c(F)c3)n2)cc1,inhibition,[1],4.67%
same,inhibition,[2],2.19%
same,inhibition,[3],0.52%
same,inhibition,[4],5.55%
same,inhibition,[5],4.23%
same,inhibition,[6],0.84%
same,inhibition,[7],2.1%
same,inhibition,[8],3.19%
same,inhibition,[9],6.72%
same,inhibition,[10],6.39%
